Source: PubChem
Most compounds without a hit are left out; they make up all but 1.4% or so of the library.
AmpC detergent: qHTS Inhibitors of AmpC Beta-Lactamase (assay with detergent); P00811; AmpC hydrolysis of nitrocefin, absorbance 480 nm, 0.01% Triton; Potency, µM (top dose mostly 114 µM), usual class: inhibitors; 0.041% of 370,000 active; AID 485294, 2010; further: nearly all actives have a fitted effect of over 25% in size
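20 mM phosphate pH 7.0 + 0.01% (detergent screen) or 0.0001% Triton X-100; 5.3 nM AmpC reagent; cpd preinc 15 min RT; nitrocefin (800 uM stock) to start; A480 q20 s × 4 min; Activity was normalised to no-enzyme and no-compound control wells.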
AmpC no deterg: qHTS Inhibitors of AmpC Beta-Lactamase (assay without detergent); Potency, µM (doses to about 57.1 µM), actives largely listed as inhibitors; P00811; AmpC nitrocefin hydrolysis, absorbance 480 nm, 0.0001% Triton; AID 485341, 2010; 0.52% of 330,000 active; further: nearly all actives have a fitted effect of over 20% in size
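AmpC (5.3 nM in the dispensed reagent) in 20 mM phosphate pH 7.0 with 0.01% (detergent screen) or 0.0001% Triton X-100 was preincubated with compounds for 15 min at room temperature. Nitrocefin was then added from an 800 uM solution, and hydrolysis was followed at 480 nm.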
NS1 function inh: qHTS Assay for Inhibitors of Influenza NS1 Protein Function; AID 2326, 2010; 0.4% of 270,000 active; Potency, µM (top dose mostly 46.1 µM); calls by dose curve; further: actives are rising curves; nearly all actives have a fitted effect of over 50% in size
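Recovery from NS1-induced slow growth read by OD600 in budding yeast switched to galactose assay medium (pH 6.0, -URA) at 1:100 dilution. Compound 23 nl per well; the matching strain lacking NS1 serves as control.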
Giardia FBPA inh-1: qHTS Assay for Inhibitors of Fructose-1,6-bisphosphate Aldolase from Giardia Lamblia; purified Giardia FBPA; AID 2451, 2010; Potency, µM (titrated, usually from 59.6 µM), hits mostly inhibitors; 0.71% of 290,000 active; A8B2U2; further: nearly all actives have a fitted effect of over 55% in size
Target sequence (A8B2U2 whole entry, looked up): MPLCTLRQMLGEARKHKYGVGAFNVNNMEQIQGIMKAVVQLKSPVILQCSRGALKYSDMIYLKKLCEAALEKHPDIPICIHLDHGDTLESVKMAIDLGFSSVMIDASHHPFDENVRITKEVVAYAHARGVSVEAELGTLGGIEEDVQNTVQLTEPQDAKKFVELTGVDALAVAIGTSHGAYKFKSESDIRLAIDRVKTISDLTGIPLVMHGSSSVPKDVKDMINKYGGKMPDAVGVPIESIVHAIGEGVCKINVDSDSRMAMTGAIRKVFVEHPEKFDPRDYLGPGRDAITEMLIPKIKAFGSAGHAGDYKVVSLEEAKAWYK
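40 nM FBPA preincubated 10 min at RT with compound (up to 57.5 uM final), then substrate plus GAPDH/TPI/NAD/arsenate coupling and diaphorase/resazurin added. Fluorescence read after 20 min at RT, 525/598 nm.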
SARS PLP yeast: qHTS of Yeast-based Assay for SARS-CoV PLP; S. cerevisiae expressing SARS-CoV PLpro, growth rescue; Potency, µM (titrated, usually from 32.9 µM), usual class: activators; 0.19% of 330,000 active; AID 485353, 2010; calls by dose curve; further: nearly all actives have a fitted effect of over 55% in size
Giardia growth: qHTS Assay for Inhibitors of Fructose-1,6-bisphosphate Aldolase from Giardia Lamblia: Giardia lamblia growth inhibition | shares compounds with Giardia FBPA inh-1 | Giardia lamblia trophozoite growth inhibition | Potency, µM (titrated, usually from 57.5 µM), actives largely listed as inhibitors | 5% of 1,500 active;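 further: trophozoites exposed to compound for 48 h at 37 °C; nearly all actives have a fitted effect of over 70% in size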
Mammal cell tox: qHTS Assay for Inhibitors of Fructose-1,6-bisphosphate Aldolase from Giardia Lamblia: Mammalian cellular toxicity; Potency, µM (top dose mostly 57.5 µM), most hits filed as inhibitors; mammalian cell viability counter-screen, qHTS; AID 2786, 2010; shares compounds with Giardia FBPA inh-1; 4% of 1,500 active;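 further: Chinese hamster ovary cells used as mammalian cytotoxicity surrogate; viability measured as cellular ATP by luminescence; compound exposure lasted 48 h before reading; nearly all actives have a fitted effect of over 60% in size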
Giardia FBPA inh-2: qHTS Assay for Inhibitors of Fructose-1,6-bisphosphate Aldolase from Giardia Lamblia: Primary screen confirmation; shares compounds with Giardia FBPA inh-1; purified Giardia aldolase enzyme activity, qHTS; Potency, µM (highest dose often 57.5 µM), most hits filed as inhibitors; 5% of 1,500 active; AID 2787, 2010; further: nearly all actives have a fitted effect of over 45% in size
Rabbit aldolase: qHTS Assay for Inhibitors of Fructose-1,6-bisphosphate Aldolase from Giardia Lamblia: Rabbit FBPA Selectivity. 4% of 1,500 active. Potency, µM (doses to about 57.5 µM), most hits filed as inhibitors. Rabbit muscle FBPA enzyme inhibition, selectivity counter-screen. shares compounds with Giardia FBPA inh-1; further: nearly all actives have a fitted effect of over 60% in size
GAPDH counter: qHTS Assay for Inhibitors of Fructose-1,6-bisphosphate Aldolase from Giardia Lamblia: Coupling assay counterscreen confirmation. shares compounds with Giardia FBPA inh-1. GAPDH coupling enzyme counterscreen, biochemical, qHTS. Potency, µM (highest dose often 57.5 µM), usual class: inhibitors. 6% of 1,500 active. AID 2795, 2010; further: nearly all actives have a fitted effect of over 55% in size
Each line names hits and unclear results; the compound was inactive in the other large screens (follow-up assays come after a bar, where shown); [ ] = dose if it differs, or a comment. Unless noted, the call rests on the fitted dose curve; in most records, active means well fitted curve in the direction sought with a large enough effect; inconclusive means small, poorly fitted or top-dose-only effect, or another doubt; inactive means no such curve, though single readings can be large; an effect the other way counts as inactive or inconclusive.

O=S(=O)(c1ccc(F)cc1)N1CCN(CC(O)COc2ccccc2F)CC1 (stereo not given)	Giardia FBPA inh-1 28µM | Giardia growth inconclusive | Mammal cell tox inactive | Giardia FBPA inh-2 inactive | Rabbit aldolase inactive | GAPDH counter inactive
Cc1ccc(S(C)(=O)=NS(=O)(=O)c2cccc3nsnc23)cc1 (stereo not given)	none
CCn1c(SCC(=O)NCc2ccc(F)cc2)nc2c(c1=O)SC(C)C2 (stereo not given)	none
COc1ccc(N=NC2C(=O)N(c3ccccc3)N=C2C)cc1 (stereo not given)	Giardia FBPA inh-1 28µM | Giardia growth inactive | Mammal cell tox inactive | Giardia FBPA inh-2 inactive | Rabbit aldolase inactive | GAPDH counter inactive
O=C(Nc1ccccc1)c1cccc(S(=O)(=O)N2CCCCC2)c1	none
CCOC(=O)CC1C(=O)NCCN1C(=S)NC(=O)c1ccccc1OC (stereo not given)	none (no result: Giardia FBPA inh-1)
CCCCc1c(C)nc2c(OC)cccc2c1SCCC(=O)O	none
C=CCn1c(COc2cccc3ccc(C)nc23)nnc1SCC(=O)O	Giardia FBPA inh-1 14µM (no result: AmpC no deterg, SARS PLP yeast) | Giardia growth inactive | Mammal cell tox inactive | Giardia FBPA inh-2 inactive | Rabbit aldolase inactive | GAPDH counter inactive
COc1cccc(C(=O)NC(=S)Nc2nnn(C)n2)c1	Giardia FBPA inh-1 1.6µM | Giardia growth inactive | Mammal cell tox inactive | Giardia FBPA inh-2 inactive | Rabbit aldolase inactive | GAPDH counter inactive
CCn1c(CCc2ccccc2)nc2ccccc21	Giardia FBPA inh-1 14µM | Giardia growth inactive | Mammal cell tox inactive | Giardia FBPA inh-2 inactive | Rabbit aldolase inactive | GAPDH counter inactive
O=C(CN(C(=O)c1csnn1)c1ccccc1)NCCc1ccccc1	none
CCC1=NN2C(=N)/C(=C\c3cccn3-c3c(C)cccc3C)C(=O)N=C2S1	AmpC detergent inconclusive (no result: NS1 function inh)
c1cnc2c(Oc3ncnc4sccc34)cccc2c1	none (no result: NS1 function inh)
COc1ccc2[nH]c(=S)[nH]c2c1	NS1 function inh inconclusive, Giardia FBPA inh-1 7.1µM | Giardia growth inactive[10.4 µM] | Mammal cell tox inactive | Giardia FBPA inh-2 inactive | Rabbit aldolase inactive | GAPDH counter inactive
COC(=O)CC1C(=O)NCCN1C(=S)NC(=O)c1ccccc1[N+](=O)[O-] (stereo not given)	AmpC detergent inconclusive, Giardia FBPA inh-1 7.1µM | Giardia growth inactive | Mammal cell tox inactive | Giardia FBPA inh-2 inactive | Rabbit aldolase inactive | GAPDH counter inactive
Cc1c(N=Nc2c(O)n(-c3ccc(Br)cc3)c(=O)[nH]c2=O)c(=O)n(-c2ccccc2)n1C	Giardia FBPA inh-1 16µM | Giardia growth inconclusive | Mammal cell tox inactive | Giardia FBPA inh-2 inactive | Rabbit aldolase inactive | GAPDH counter inactive
CC1(C)CC(NC(=S)Nc2ccc(S(N)(=O)=O)cc2)CC(C)(C)N1	Giardia FBPA inh-1 8.9µM (no result: NS1 function inh) | Giardia growth inactive | Mammal cell tox inactive | Giardia FBPA inh-2 inactive | Rabbit aldolase inactive | GAPDH counter inactive
